{"source": "ChEMBL document CHEMBL4513216", "about": "“Probing the Open Global Health Chemical Diversity Library for Multistage-Active Starting Points for Next-Generation Antimalarials” (ACS Infect Dis, 2020)", "note": "Out of some 69,000 compounds screened, about 8,600 (12%) showed an effect of 50% or more. The entries come from a sample that favours strong results as a whole.", "data": [{"tested_on": "Plasmodium berghei", "assay": "Screen against P. berghei liver stage (PbLuc), transformed with Luciferase, at 10uM", "type": "functional, HepG2", "conditions": "tested at 10 uM", "units": {"INHIBITION": "%"}, "values": [{"smiles": "O=C(NC1CCC2(CCC(=O)N2CC2CC2)CC1)c1cnccn1", "note": "(stereo not drawn)", "INHIBITION": -40.5}, {"smiles": "Cn1ncnc1-c1ccnc(NCc2ccncc2)n1", "INHIBITION": 14.5}, {"smiles": "Cn1cccc1-c1nnc(C2(c3ccc4c(c3)OCO4)CCOCC2)o1", "INHIBITION": 41.8}, {"smiles": "CC(Nc1cccc2c1OCCO2)C(=O)Nc1ccc(Cl)cc1", "note": "(stereo not drawn)", "INHIBITION": -10.3}, {"smiles": "Cc1cc2cc(CNC3CCN(CC(=O)N(C)C)CC3)oc2cc1C", "INHIBITION": 53.9}, {"smiles": "Cc1nc(N2CCN(C)CC2)ncc1C(=O)N1CCCCC1", "INHIBITION": 36.6}, {"smiles": "C=C(C)COc1cccc(CNCCc2c[nH]cn2)c1", "INHIBITION": 29.1}, {"smiles": "O=C(CC1CCC1)N1CCCC(CO)(CC2CC2)C1", "note": "(stereo not drawn)", "INHIBITION": 22.1}, {"smiles": "CC(=O)Nc1ccc(CNCC(O)c2ccccc2)cc1", "note": "(stereo not drawn)", "INHIBITION": 39.7}, {"smiles": "NC(=O)Cn1nc(-c2ccccc2F)ccc1=O", "INHIBITION": 15.4}, {"smiles": "COc1ccc(CCC(=O)Nc2ccc3ncn(C)c(=O)c3c2)cc1", "INHIBITION": 22.3}, {"smiles": "CNC(=O)CN1CCCC12CCN(C(=O)c1cccc(F)c1)CC2", "INHIBITION": 14.9}, {"smiles": "CNC(=O)c1cn[nH]c1C1CCN(Cc2sccc2C)C1", "note": "(stereo not drawn)", "INHIBITION": -14.1}, {"smiles": "CCn1ccnc1CN1CCCN(C(=O)c2ccsc2)CC1", "INHIBITION": 16.165}, {"smiles": "c1ccc(-n2ccc(CN3CCCC3Cn3cccn3)n2)cc1", "note": "(stereo not drawn)", "INHIBITION": 36.4}, {"smiles": "CCC(c1ccccc1)S(=O)(=O)CCO", "note": "(stereo not drawn)", "INHIBITION": 61.8}, {"smiles": "Cc1cnc(N2C[C@H]3CN(Cc4csc(C)n4)C(=O)[C@H]3C2)nc1", "INHIBITION": 31.4}, {"smiles": "COc1cccc2sc(N(C)CC(=O)NCc3nc(C)no3)nc12", "INHIBITION": -14.9}, {"smiles": "Cc1n[nH]c(C)c1CNC(=O)CSCc1ccccc1Cl", "INHIBITION": -26.4}, {"smiles": "c1csc(-c2noc(C3CCCNC3)n2)c1", "note": "(stereo not drawn)", "INHIBITION": 41.5}, {"smiles": "Cc1ccc(C(=O)NCCC2CN(c3cnn(C)c(=O)c3)CCO2)s1", "note": "(stereo not drawn)", "INHIBITION": 24.7}, {"smiles": "N#Cc1cccc(C(=O)NC2CCc3c(ccc(=O)n3CC3CC3)C2)c1", "note": "(stereo not drawn)", "INHIBITION": -19.2}, {"smiles": "Cc1ccc(C(=O)NCCNCC2CNc3ccnn3C2)cc1", "note": "(stereo not drawn)", "INHIBITION": 7.67}, {"smiles": "O=C(NCCNC(=O)C1CCCCC1)NCCn1cccc1", "INHIBITION": 18.6}, {"smiles": "Cc1nc(NC2CCCC2)c2c(n1)c(C)nn2C", "INHIBITION": 41.5}, {"smiles": "CC(C)N(C)Cc1cc(=O)n2c(n1)CN(S(=O)(=O)C1CC1)CCC2", "INHIBITION": 25.6}, {"smiles": "Cc1cc(C2CCC2)nc(N2CCN(Cc3nccn3C)CC2)n1", "INHIBITION": 84.1}, {"smiles": "O=C1NC(c2ccccc2)=N[C@@]12CC[C@@H]1CN(CC3CC3)C[C@@H]12", "INHIBITION": 44.2}, {"smiles": "CCc1ccsc1C(=O)N1CCN(CC(C)(C)O)CC1", "INHIBITION": -13.5}, {"smiles": "CN(C)S(=O)(=O)c1csc(C(=O)N2CCSCC2)c1", "INHIBITION": 65.6}, {"smiles": "O=C(c1ccoc1)N1CCO[C@]2(CCC[C@@H]2COCc2ccncc2)C1", "INHIBITION": -6.23}, {"smiles": "Cc1cccc(CN2CCCC(O)(CNCCc3c[nH]cn3)C2=O)c1", "note": "(stereo not drawn)", "INHIBITION": 48.1}, {"smiles": "Cn1ncc2c1NC(=O)CC2c1cc2c(cc1Cl)OCO2", "note": "(stereo not drawn)", "INHIBITION": 61.2}, {"smiles": "Cn1cccc1C(=O)N1CCC2(CCCN2c2ncccn2)CC1", "INHIBITION": -2.41}, {"smiles": "Cn1cnnc1CN1CCC2(CCC(=O)N(Cc3ccccc3)C2)CC1", "INHIBITION": 76.2}, {"smiles": "CCCN(CCC)S(=O)(=O)N(C)Cc1ccncc1", "INHIBITION": 53.4}, {"smiles": "CCOc1ccc(CCCC(=O)N2CCC(c3nnn[nH]3)CC2)cc1C", "INHIBITION": 17.7}, {"smiles": "Cc1ncc(CN2CCN(C(=O)N(C)C)[C@@H]3CS(=O)(=O)C[C@@H]32)cn1", "INHIBITION": 31.6}, {"smiles": "N#Cc1c(Cl)nsc1NCc1ccnc(OCC(F)(F)F)c1", "INHIBITION": 81.7}, {"smiles": "COCCNc1cccc(C2CCCN2)n1", "note": "(stereo not drawn)", "INHIBITION": -31}, {"smiles": "Cc1nnc(CN(C)CC(=O)NCCc2ccc(F)cc2)n1C", "INHIBITION": -9.39}, {"smiles": "COc1ccc(OCc2cc(C(=O)N3C[C@@H](C)O[C@@H](C)C3)n[nH]2)c(Cl)c1", "INHIBITION": 44.2}, {"smiles": "Cc1nn(C)c(C)c1CCC(=O)N(C)Cc1ccc(C#N)cc1", "INHIBITION": -12.5}, {"smiles": "Cc1ccc(CN2CCOCC3(C2)CN(c2ccc(C)s2)C(=O)CO3)o1", "note": "(stereo not drawn)", "INHIBITION": 64.2}, {"smiles": "O=C(Nc1nnn[nH]1)c1cc(-c2ccc(Br)s2)n[nH]1", "INHIBITION": 11.3}, {"smiles": "CC(C)[C@H](Nc1nc(C2CCCC2)nc2c1cnn2C)C(N)=O", "INHIBITION": 28.5}, {"smiles": "CCS(=O)(=O)N1Cc2c(Cn3cccc3)nn(C(C)C)c2C1", "INHIBITION": 12.1}, {"smiles": "C=Cn1ncc(CN2C[C@@H]3CCCN3C[C@@H]2Cc2ccccc2)c1C", "INHIBITION": 50}, {"smiles": "Cc1nnc(NCCn2nc(C)c(Cl)c2C)o1", "INHIBITION": 26.8}, {"smiles": "O=C(C1CCOCC1)N1CCC2(CC1)CN(c1ccsc1)C(=O)CO2", "INHIBITION": 74.2}, {"smiles": "COc1coc(C(=O)Nc2ccncc2)cc1=O", "INHIBITION": 14.3}, {"smiles": "Cc1[nH]c2c(C)ccc(C)c2c1CC(=O)NCCNc1cccnc1", "INHIBITION": -17.2}, {"smiles": "Cn1nc(C(=O)NCc2ccc(OC3CCCCC3)nc2)ccc1=O", "INHIBITION": 47.7}, {"smiles": "Cc1cc(CNC2CCc3nc(C(C)C)nn3C2)on1", "note": "(stereo not drawn)", "INHIBITION": 11.3}, {"smiles": "O=C(NCc1cccnc1)c1ccc2nccn2c1", "INHIBITION": 32.5}, {"smiles": "CN(C)CCO[C@@H]1CC[C@H]2[C@H]1OCCN2C(=O)c1ccc(F)cc1", "INHIBITION": 42.1}, {"smiles": "Cc1c(C(=O)NCc2ccnc(OCC(F)(F)F)c2)cnn1C", "INHIBITION": -6.11}, {"smiles": "CC(=O)N1CCC(NCc2cccnc2N(C)Cc2ccccc2)CC1", "INHIBITION": 6.31}, {"smiles": "COCCN(C)[C@@H]1c2ccccc2C2(CCNCC2)[C@H]1O", "INHIBITION": 15.12}, {"smiles": "Cc1cc(NC2CCc3ncnn3C2)n2ncnc2n1", "note": "(stereo not drawn)", "INHIBITION": 57.7}, {"smiles": "Cc1ccc(NC2CCN(C(=O)c3cccc4cccnc34)CC2)nn1", "INHIBITION": 11.9}, {"smiles": "Cc1nc(N)nc(C)c1CC(=O)NCc1ccc2nonc2c1", "INHIBITION": 61.2}, {"smiles": "CCCS(=O)(=O)N1CCOC2(COCCN(C(C)=O)C2)C1", "note": "(stereo not drawn)", "INHIBITION": 60}, {"smiles": "CC(C)[C@@H]1CN(S(=O)(=O)Cc2ccccc2)C[C@H]1NS(=O)(=O)N(C)C", "INHIBITION": 32.7}, {"smiles": "CN1CCN(CCO)C(=O)C12CCN(Cc1ccsc1)CC2", "INHIBITION": 18.2}, {"smiles": "CN(C)C(=O)c1ccc(-c2cccc3c2CCNC3)cc1", "INHIBITION": 33.9}, {"smiles": "O=C(Cc1cccs1)NCC1(O)CCc2ccccc2C1", "note": "(stereo not drawn)", "INHIBITION": 37.4}, {"smiles": "COCC(=O)N1CCN(c2ccc(C(=O)OC)cc2)CC1C", "note": "(stereo not drawn)", "INHIBITION": -31.4}]}]}
